Measurements as given in PubChem BioAssay (NCATS).
Results filed as inconclusive are left out. Activity calls are given as the source filed them. Calls follow the shape of the dose curve; as a rule, active = well fitted curve in the direction sought with a large enough effect; inconclusive = small, poorly fitted or top-dose-only effect, or another doubt; inactive = no such curve, though single readings can be large; an effect the other way counts as inactive or inconclusive.

Legend:
[1] = tested on: NIH3T3; experiment: qHTS assay to identify novel small-molecules to repurpose for Merkel cell carcinoma treatment (AID 1296009); settings: MCC and control cell lines, CellTiter-Glo viability, 72 h; at 44.8 µM (top of the series) unless noted; also: nearly all actives have a fitted effect of over 60% in size
Procedure, shortened: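 Cells were incubated with compound for 72 hr at 37 degree celsius before CellTiter-Glo addition. Luminescence was normalized with no-cell wells as full cytotoxicity and DMSO as baseline.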

[2] = tested on: C33A; experiment: Primary qHTS to identify gynecologic anti-cancer compounds using libraries of approved drugs and bioactive compounds (AID 1345084); settings: Gynecologic cancer cell panel viability, ATPlite luminescence, 48 h; series mostly up to 57.5 µM; also: % is scaled to controls: 0 for no effect and ±100 for the full control effect; nearly all actives have a fitted effect of over 55% in size
Procedure, shortened: (§1)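 Cytotoxicity screen measuring ATP content by luciferase luminescence. Each compound is applied at five concentrations for 48 h at 37 C with 5% CO2.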

[3] = tested on: CAOV3; experiment: as above; settings: Gynecologic cancer cell panel viability, ATPlite luminescence, 48 h; series mostly up to 57.5 µM
Procedure, shortened: as §1

[4] = tested on: CASKI; experiment: as above; settings: Gynecologic cancer cell panel viability, ATPlite luminescence, 48 h; series mostly up to 57.5 µM
Procedure, shortened: as §1

[5] = tested on: Es-2; experiment: as above; settings: Gynecologic cancer cell panel viability, ATPlite luminescence, 48 h; series mostly up to 57.5 µM
Procedure, shortened: as §1

[6] = tested on: HeLa; experiment: as above; settings: Gynecologic cancer cell panel viability, ATPlite luminescence, 48 h; series mostly up to 57.5 µM
Procedure, shortened: as §1

[7] = tested on: Hek293T; experiment: as above; settings: Gynecologic cancer cell panel viability, ATPlite luminescence, 48 h, control line for the selectivity index; series mostly up to 57.5 µM
Procedure, shortened: as §1

[8] = tested on: JEG-3; experiment: as above; settings: Gynecologic cancer cell panel viability, ATPlite luminescence, 48 h; series mostly up to 57.5 µM
Procedure, shortened: as §1

[9] = tested on: OV90; experiment: as above; settings: Gynecologic cancer cell panel viability, ATPlite luminescence, 48 h; series mostly up to 57.5 µM
Procedure, shortened: as §1

[10] = tested on: PA-1; experiment: as above; settings: Gynecologic cancer cell panel viability, ATPlite luminescence, 48 h; series mostly up to 57.5 µM
Procedure, shortened: as §1

[11] = tested on: SKOV3; experiment: as above; settings: Gynecologic cancer cell panel viability, ATPlite luminescence, 48 h; series mostly up to 57.5 µM
Procedure, shortened: as §1

[12] = tested on: Tov-21-G; experiment: as above; settings: Gynecologic cancer cell panel viability, ATPlite luminescence, 48 h; series mostly up to 57.5 µM
Procedure, shortened: as §1

[13] = tested on: Tov112D; experiment: as above; settings: Gynecologic cancer cell panel viability, ATPlite luminescence, 48 h; series mostly up to 57.5 µM
Procedure, shortened: as §1

C=C1[C@@H]2CC[C@@]3(C)[C@H](c4ccoc4)OC(=O)C[C@]13O[C@H]1CC(=O)C(C)(C)[C@H](CC(=O)OC)[C@]12C
inactive: outcome [1] inactive [at 17.4 µM] | Potency [2] | Potency [3] | Potency [4] | Potency [5] | Potency [6] | Potency [7] | Potency [8] | Potency [9] | Potency [10] | Potency [11] | Potency [12] | Potency [13]

C=C1CCC[C@]2(C)C[C@]3(O)OC(=O)C(C)=C3C[C@@H]12
inactive: outcome [1] | Potency [2] | Potency [3] | Potency [4] | Potency [5] | Potency [6] | Potency [7] | Potency [8] | Potency [9] | Potency [10] | Potency [11] | Potency [12] | Potency [13]

CCS(=O)(=O)N1CCC([C@@H](C)n2c(C)c(C(=O)NCc3c(OC)cc(C)[nH]c3=O)c3ccccc32)CC1
inactive: outcome [1] | Potency [2] | Potency [3] | Potency [4] | Potency [5] | Potency [6] | Potency [7] | Potency [8] | Potency [9] | Potency [10] | Potency [11] | Potency [12] | Potency [13]

C[C@H]1C[C@H]2[C@@H]3CCC4=CC(=O)C=C[C@]4(C)[C@@]3(F)[C@@H](O)C[C@]2(C)[C@@]1(O)C(=O)COP(=O)(O)O
inactive: outcome [1] | Potency [2] | Potency [3] | Potency [4] | Potency [5] | Potency [6] | Potency [7] | Potency [8] | Potency [9] | Potency [10] | Potency [11] | Potency [12] | Potency [13]

CN1C(=O)N[C@@H](Cc2c[nH]c3c(Cl)cccc23)C1=O
inactive: outcome [1] | Potency [2] | Potency [3] | Potency [4] | Potency [5] | Potency [6] | Potency [7] | Potency [8] | Potency [9] | Potency [10] | Potency [11] | Potency [12] | Potency [13]

CC(C)CC1(C(=O)OCc2ccc(O[C@@H]3O[C@H](CO)[C@@H](O)[C@H](O)[C@H]3O)cc2)CC(=O)OC(C(=O)O)CC(=O)OCC2OC(O1)C(OC(=O)/C=C/c1ccc(O)cc1)C(O)C2O (some centres not stated)
inactive: outcome [1] inactive [at 9.27 µM] | activity change, negative = cytotoxicity [2] -0.106% [at 11.6 µM] | activity change, negative = cytotoxicity [3] 1.66% [at 11.6 µM] | activity change, negative = cytotoxicity [4] -1.89% [at 11.6 µM] | activity change, negative = cytotoxicity [5] 11.3% [at 11.6 µM] | activity change, negative = cytotoxicity [6] 0% [at 11.6 µM] | activity change, negative = cytotoxicity [7] 5.47% [at 11.6 µM] | activity change, negative = cytotoxicity [8] 1.44% [at 11.6 µM] | activity change, negative = cytotoxicity [9] -14.4% [at 11.6 µM] | activity change, negative = cytotoxicity [10] -8.97% [at 11.6 µM] | activity change, negative = cytotoxicity [11] -14.9% [at 11.6 µM] | activity change, negative = cytotoxicity [12] -1.82% [at 11.6 µM] | activity change, negative = cytotoxicity [13] 0.377% [at 11.6 µM]

CC(O)C(O)/C=C/C=C/C(=O)O[C@@H]1C=C2COC(=O)[C@]2(O)[C@@]2(C)CCCC(C)(C)C12 (some centres not stated)
inactive: outcome [1] inactive [at 17.4 µM] | Potency [2] | Potency [3] | Potency [4] | Potency [5] | Potency [6] | Potency [7] | Potency [8] | Potency [9] | Potency [10] | Potency [11] | Potency [12] | Potency [13]

C=C1C(OC(C)=O)C(=O)C2C(C)(C)C(OC(C)=O)CCC2(C)C1CC(OC(C)=O)/C(C)=C/COC(C)=O (configuration not stated)
inactive: outcome [1] inactive [at 17.4 µM] | Potency [2] | Potency [3] | Potency [4] | Potency [5] | Potency [6] | Potency [7] | Potency [8] | Potency [9] | Potency [10] | Potency [11] | Potency [12] | Potency [13]

CC(C)(O)C1=CCC23COC(C2)C(O)(C(=O)O)CCC13 (configuration not stated)
inactive: outcome [1] | Potency [2] | Potency [3] | Potency [4] | Potency [5] | Potency [6] | Potency [7] | Potency [8] | Potency [9] | Potency [10] | Potency [11] | Potency [12] | Potency [13]

O=C(/C=C/c1ccccc1)OCC1=CC[C@@H]2C(C(=O)O)=CO[C@@H](O[C@@H]3O[C@H](CO)[C@@H](O)[C@H](O)[C@H]3O)[C@H]12
inactive: outcome [1] inactive [at 17.4 µM] | Potency [2] | Potency [3] | Potency [4] | Potency [5] | Potency [6] | Potency [7] | Potency [8] | Potency [9] | Potency [10] | Potency [11] | Potency [12] | Potency [13]

O=C(/C=C/c1ccc(O)cc1)OCC1=C[C@@H](O)[C@@H]2C=CO[C@@H](O[C@@H]3O[C@H](CO)[C@@H](O)[C@H](O)[C@H]3O)[C@H]12
inactive: outcome [1] inactive [at 17.4 µM] | Potency [2] | Potency [3] | Potency [4] | Potency [5] | Potency [6] | Potency [7] | Potency [8] | Potency [9] | Potency [10] | Potency [11] | Potency [12] | Potency [13]

CC(C)=CC/C=C(/C)[C@H]1CC[C@]2(C)[C@@H]1[C@H](O)CC1[C@@]3(C)CC[C@H](O)C(C)(C)[C@@H]3[C@@H](O[C@@H]3O[C@H](CO)[C@@H](O)[C@H](O)[C@H]3O[C@@H]3O[C@@H](C)[C@H](O)[C@@H](O)[C@H]3O)C[C@]12C (some centres not stated)
inactive: outcome [1] inactive [at 17.4 µM] | Potency [2] | Potency [3] | Potency [4] | Potency [5] | Potency [6] | Potency [7] | Potency [8] | Potency [9] | Potency [10] | Potency [11] | Potency [12] | Potency [13]

CC/C=C\C[C@H]1C(=O)C=C[C@@H]1CCCCCCCC(=O)O
inactive: outcome [1] | Potency [2] | Potency [3] | Potency [4] | Potency [5] | Potency [6] | Potency [7] | Potency [8] | Potency [9] | Potency [10] | Potency [11] | Potency [12] | Potency [13]

OC[C@H]1O[C@@H](Oc2ccc(O)c3cccc(O)c23)[C@H](O)[C@@H](O)[C@@H]1O
inactive: outcome [1] | Potency [2] | Potency [3] | Potency [4] | Potency [5] | Potency [6] | Potency [7] | Potency [8] | Potency [9] | Potency [10] | Potency [11] | Potency [12] | Potency [13]
